Inconclusive results are not listed. The source made the active and inactive calls. Unless noted, the call rests on the fitted dose curve.
How the values were obtained:
[1] = Nuclear factor erythroid 2-related factor 2/antioxidant responsive element (Nrf2/ARE) small molecule agonists: qHTS cell viability counter screen in human keratinocytes (AID 1919968; active means well fitted curve in the direction sought with a large enough effect in the repeat runs; an effect the other way counts as inactive or inconclusive; further: nearly all actives have a fitted effect of over 55% in size)
Method in brief: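 CellTiter-Fluor fluorescence, read 1 h after reagent, gave viability in the same wells as the ARE-luciferase assay. KeratinoSens cells (1,500/well) had 23 h compound exposure at 37 C/5% CO2 following 5 h plating.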

[2] = biological target: KiSS-1 receptor (Homo sapiens) (UniProt Q969F8); test: Human kisspeptin (KISS1R) small molecule agonists, calcium flux assay in KISS1R-HEK293 cells (AID 1920064; active means well fitted curve in the direction sought with a large enough effect in the repeat runs; an effect the other way counts as inactive or inconclusive)
Method in brief: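 Agonist mode: intracellular calcium rise tracked at 1 s intervals over 3 min (480/540 nm) immediately after compound addition to dye-loaded KISS1R-HEK293 stable cells. Each compound tested at 15 concentrations in triplicate.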

[3] = G protein-coupled receptor (GPCR) small molecule agonists, calcium flux assay: HEK293 wild type cell line counter screen (AID 1920065)
Method in brief: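 Calcium flux counter screen: compound added in agonist mode at 15 concentrations in triplicate to dye-loaded parental HEK293 cells. Fluorescence (480/540) read kinetically for 3 min; ATP served as positive control.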

[4] = p53 small molecule agonists, cell-based qHTS assay with human liver microsomes (AID 1963577);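 further: p53 response element beta-lactamase reporter cells with liver microsomes plus NADPH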
Method in brief: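 HLM-supplemented p53RE-bla reporter assay: 16 h compound exposure at 37 C, microsomes and NADPH each 0.5 mg/mL final, read by fluorescence intensity.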

[5] = p53 small molecule agonists, cell-based qHTS assay with rat liver microsomes (AID 1963578)
Method in brief: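 Quantitative HTS of the Tox21 10K library: p53RE-bla cells, rat liver microsomes plus NADPH at 0.5 mg/mL final each, 16 h at 37 C, beta-lactamase fluorescence detection.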

[6] = p53 small molecule agonists, cell-based qHTS assay with human liver microsomes: qHTS cell viability counter screen (AID 1963579); further: nearly all actives have a fitted effect of over 45% in size
Method in brief: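 Viability of p53RE-bla cells is measured as CellTiter-Glo luminescence following a 16 h, 37 C incubation with compound, liver microsomes from human donors and NADPH.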

[7] = p53 small molecule agonists, cell-based qHTS assay with rat liver microsomes: qHTS cell viability counter screen (AID 1963580); further: nearly all actives have a fitted effect of over 45% in size
Method in brief: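 Cytotoxicity counter screen: intracellular ATP read by CellTiter-Glo luminescence in the p53 reporter wells. HCT-116 p53RE-bla cells were treated for 16 h at 37 C alongside rat liver microsomes and NADPH, each 0.5 mg/mL final.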

[8] = p53 small molecule agonists, cell-based qHTS assay: qHTS cell viability counter screen (AID 1963581); further: nearly all actives have a fitted effect of over 45% in size
Method in brief: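 Counter screen read by CellTiter-Glo luminescence (ATP content, 30 min at room temperature), run in the same wells as the beta-lactamase reporter read. HCT-116 p53RE-bla cells saw compounds for 16 h at 37 C.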

[9] = p53 small molecule agonists, cell-based qHTS assay (AID 1963582; active means well fitted activation curve with a large enough effect in the signal ratio in the repeat runs, not every such curve was filed as active; the % refers to the signal ratio)
Method in brief: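 Read-out is beta-lactamase FRET fluorescence after 2 h at room temperature with LiveBLAzer B/G substrate. p53 response element-bla cells were treated 16 h at 37 C with compounds in DMSO, added 5 h after seeding.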

[10] = biological target: 5-hydroxytryptamine receptor 2A (Homo sapiens) (UniProt P28223); test: 5-hydroxytryptamine receptor 2A (HTR2A) small molecule antagonists, cell-based qHTS assay (AID 1963586); further: nearly all actives have a fitted effect of over 45% in size
Method in brief: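 CHO cells stably expressing human HTR2A were plated for 18 h at 37 C, then loaded with calcium dye for 1 h. Compounds were preincubated 5 min at room temperature before DOI (4 nM solution) was added. Kinetic fluorescence was read for 3 min.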

[11] = biological target: 5-hydroxytryptamine receptor 2A (Homo sapiens) (UniProt P28223); test: 5-hydroxytryptamine receptor 2A (HTR2A) small molecule agonists, cell-based qHTS assay (AID 1963587); further: nearly all actives have a fitted effect of over 30% in size
Method in brief: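 Kinetic calcium-flux fluorescence (2 min, 1 sec intervals) after compound addition in agonist mode. HTR2A-CHO cells were cultured 18 h, then dye-loaded 1 h at 37 C.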

[12] = biological target: Muscarinic acetylcholine receptor M1 (Homo sapiens) (UniProt P11229); test: Cholinergic receptor muscarinic 1 (CHRM1) small molecule antagonists, cell-based qHTS assay (AID 1963588); further: nearly all actives have a fitted effect of over 40% in size
Method in brief: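 Compounds were tested at 15 concentrations in three independent runs. Dye-loaded CHRM1-CHO cells were exposed 5 min at room temperature before stimulation by acetylcholine added at 50nM. Intracellular calcium was read kinetically on FDSS for 3 min.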

[13] = biological target: Muscarinic acetylcholine receptor M1 (Homo sapiens) (UniProt P11229); test: Cholinergic receptor muscarinic 1 (CHRM1) small molecule agonists, cell-based qHTS assay (AID 1963589); further: nearly all actives have a fitted effect of over 35% in size
Method in brief: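 Agonist-mode calcium-flux screen: compounds at 15 concentrations, three independent runs, were pin-transferred onto dye-loaded human CHRM1-CHO cells. Fluorescence was then recorded kinetically every second over minutes.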

[14] = cAMP Responsive Elements (CRE) small molecule agonists, cell-based qHTS assay (AID 1963590)
Method in brief: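 Agonist mode: compound added to CRE-bla HEK 293T cells (2,000/well, 18 h after plating) for 3 h at 37 C/5% CO2. Reporter activity detected via FRET beta-lactamase substrate, 2 h room-temperature loading.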

[15] = cAMP Responsive Elements (CRE) small molecule antagonists, cell-based qHTS assay (AID 1963591; active means well fitted inhibition curve with a large enough effect in the signal ratio in the repeat runs, not every such curve was filed as active; the % refers to the signal ratio)
Method in brief: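 Antagonist mode: compounds are added alongside the adenylyl cyclase activator NKH477 (0.25 uM final) to CRE-bla HEK293T cells for 3 h. LiveBLAzer FRET substrate, 2 h at room temperature, reports bla expression.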

[16] = biological target: Beta-2 adrenergic receptor (Homo sapiens) (UniProt P07550); test: Adrenergic beta2 receptor (ADRB2) small molecule antagonists, cell-based qHTS assay (AID 1963592); further: series mostly up to about 92 µM; nearly all actives have a fitted effect of over 50% in size
Method in brief: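 Assay format: CHO-ADRB2 cells, 18-20hr seeding at 37C/5% CO2, then compound plus 1nM isoproterenol agonist mix for 0.5hr RT. Homogeneous time-resolved fluorescence cAMP detection after 1hr, expressed as 665/615 nm ratio.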

[17] = biological target: D(2) dopamine receptor (Homo sapiens) (UniProt P14416); test: Dopamine D2 receptor (DRD2) small molecule agonists, cell-based qHTS assay (AID 1963594); further: nearly all actives have a fitted effect of over 35% in size
Method in brief: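 cAMP accumulation in DRD2-HEK293 cells measured by HTRF after 1 h detection; compounds added 10 min before NKH477 (200nM […]) forskolin-analogue stimulation, 30 min at room temperature, with Ro20-1724 present at 0.1 mM final.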

[18] = biological target: D(2) dopamine receptor (Homo sapiens) (UniProt P14416); test: Dopamine D2 receptor (DRD2) small molecule antagonists, cell-based qHTS assay (AID 1963595; active means well fitted inhibition curve with a large enough effect in the signal ratio in the repeat runs, with a control signal flat; the % refers to the signal ratio)
Method in brief: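 Antagonist mode in DRD2-HEK293 cells: after compound addition with 0.1 mM Ro20-1724, cells received quinpirole (12 nM) and NKH477 (200 nM) for 30 min at room temperature; HTRF cAMP read after 1 h detection.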

[19] = biological target: Beta-2 adrenergic receptor (Homo sapiens) (UniProt P07550); test: Adrenergic beta2 receptor (ADRB2) small molecule agonists, cell-based qHTS assay (AID 1963593);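 further: CHO cells stably overexpressing human ADRB2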
Method in brief: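 CHO cells stably over-expressing ADRB2 were plated overnight at 37C, then dosed with compounds plus a stimulation mix containing 100uM IBMX and 25uM Ro-20-1724 for 0.5hr at room temperature. cAMP was measured by HTRF competition, 1hr.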

[20] = Nuclear factor erythroid 2-related factor 2/antioxidant responsive element (Nrf2/ARE) small molecule agonists: luciferase reporter gene qHTS assay in human keratinocytes (AID 1919969); further: nearly all actives have a fitted effect of over 35% in size

Measured: Potency

Sequence of D(2) dopamine receptor (Homo sapiens) (P14416 whole entry, looked up): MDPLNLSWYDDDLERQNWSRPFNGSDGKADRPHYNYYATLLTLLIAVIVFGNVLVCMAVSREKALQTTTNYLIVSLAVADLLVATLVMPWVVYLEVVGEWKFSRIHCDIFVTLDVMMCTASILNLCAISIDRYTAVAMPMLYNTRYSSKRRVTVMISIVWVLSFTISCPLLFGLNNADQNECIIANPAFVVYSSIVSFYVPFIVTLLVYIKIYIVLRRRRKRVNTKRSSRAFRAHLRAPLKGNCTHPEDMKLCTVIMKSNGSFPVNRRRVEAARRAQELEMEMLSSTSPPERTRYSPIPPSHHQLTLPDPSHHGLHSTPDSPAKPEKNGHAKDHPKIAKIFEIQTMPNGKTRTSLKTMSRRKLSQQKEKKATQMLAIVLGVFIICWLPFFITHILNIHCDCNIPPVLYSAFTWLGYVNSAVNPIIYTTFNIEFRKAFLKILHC
Sequence of Beta-2 adrenergic receptor (Homo sapiens) (P07550 whole entry, looked up): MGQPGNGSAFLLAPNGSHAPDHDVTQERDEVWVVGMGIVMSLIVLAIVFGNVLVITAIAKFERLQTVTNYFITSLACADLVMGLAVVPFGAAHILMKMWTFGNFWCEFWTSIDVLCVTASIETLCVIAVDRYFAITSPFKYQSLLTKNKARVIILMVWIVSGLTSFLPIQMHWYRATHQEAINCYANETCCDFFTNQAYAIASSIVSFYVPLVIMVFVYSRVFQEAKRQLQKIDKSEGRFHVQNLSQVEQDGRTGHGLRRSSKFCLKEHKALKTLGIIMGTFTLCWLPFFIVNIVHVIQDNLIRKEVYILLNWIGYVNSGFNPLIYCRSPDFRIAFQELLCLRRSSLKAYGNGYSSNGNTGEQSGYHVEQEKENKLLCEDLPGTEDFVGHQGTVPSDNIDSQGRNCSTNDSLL
Sequence of KiSS-1 receptor (Homo sapiens) (Q969F8 whole entry, looked up): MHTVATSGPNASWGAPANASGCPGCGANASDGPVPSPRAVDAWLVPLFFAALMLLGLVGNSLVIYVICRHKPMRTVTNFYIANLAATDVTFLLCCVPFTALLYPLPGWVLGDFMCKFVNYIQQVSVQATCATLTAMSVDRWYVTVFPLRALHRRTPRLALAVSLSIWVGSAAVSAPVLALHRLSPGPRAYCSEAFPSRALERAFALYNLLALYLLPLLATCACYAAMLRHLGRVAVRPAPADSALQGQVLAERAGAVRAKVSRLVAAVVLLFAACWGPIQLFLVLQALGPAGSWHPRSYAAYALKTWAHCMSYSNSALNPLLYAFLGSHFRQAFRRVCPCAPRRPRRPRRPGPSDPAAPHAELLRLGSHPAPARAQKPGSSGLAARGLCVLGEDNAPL
Sequence of 5-hydroxytryptamine receptor 2A (Homo sapiens) (P28223 whole entry, looked up): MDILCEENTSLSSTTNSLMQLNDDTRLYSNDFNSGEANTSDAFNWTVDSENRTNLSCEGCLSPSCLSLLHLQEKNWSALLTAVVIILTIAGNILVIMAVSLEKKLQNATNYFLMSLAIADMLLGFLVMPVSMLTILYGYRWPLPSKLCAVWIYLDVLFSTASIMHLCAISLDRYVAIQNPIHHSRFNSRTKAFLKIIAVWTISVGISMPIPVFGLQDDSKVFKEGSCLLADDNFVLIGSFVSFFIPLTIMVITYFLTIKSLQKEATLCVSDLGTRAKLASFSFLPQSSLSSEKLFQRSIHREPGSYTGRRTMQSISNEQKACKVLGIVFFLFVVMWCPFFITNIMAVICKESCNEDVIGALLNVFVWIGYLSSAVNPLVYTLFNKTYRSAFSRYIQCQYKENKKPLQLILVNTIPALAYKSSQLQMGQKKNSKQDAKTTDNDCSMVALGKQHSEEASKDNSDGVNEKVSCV
Sequence of Muscarinic acetylcholine receptor M1 (Homo sapiens) (P11229 whole entry, looked up): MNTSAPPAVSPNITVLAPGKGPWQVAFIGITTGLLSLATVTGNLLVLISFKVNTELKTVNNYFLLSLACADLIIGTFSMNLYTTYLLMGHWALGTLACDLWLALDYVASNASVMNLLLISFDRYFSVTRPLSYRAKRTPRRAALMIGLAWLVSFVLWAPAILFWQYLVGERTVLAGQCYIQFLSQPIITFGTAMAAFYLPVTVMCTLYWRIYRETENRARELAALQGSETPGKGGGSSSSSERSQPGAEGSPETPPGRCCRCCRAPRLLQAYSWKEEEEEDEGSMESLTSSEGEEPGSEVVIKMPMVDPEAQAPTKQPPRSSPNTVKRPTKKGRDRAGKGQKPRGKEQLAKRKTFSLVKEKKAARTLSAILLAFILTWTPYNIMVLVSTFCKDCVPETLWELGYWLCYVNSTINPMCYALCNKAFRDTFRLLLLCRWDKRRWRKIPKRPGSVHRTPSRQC

Cc1ccc(NC(N)=O)cc1
inactive: [1] | [2] | [3] | [4] | [5] | [6] | [7] | [8] | [9] | [10] | [11] | [12] | [13] | [14] | [15] | [16] | [17] | [18]

COC(=O)c1c(C)cc(O)c(C)c1O
inactive: [1] | [2] | [3] | [4] | [5] | [6] | [7] | [8] | [9] | [10] | [11] | [12] | [13] | [14] | [15] | [19] | [17]

O=C(O)CCC(=O)OC[C@@H](NC(=O)C(Cl)Cl)[C@H](O)c1ccc([N+](=O)[O-])cc1
inactive: [1] | [20] | [3] | [4] | [5] | [7] | [8] | [9] | [10] | [11] | [12] | [13] | [14] | [15] | [16] | [19] | [17] | [18]

CC(C)(C)NCC(O)COc1cccc2c1C[C@H](O)[C@H](O)C2 (stereo partly specified)
inactive: [1] | [20] | [3] | [4] | [5] | [6] | [8] | [9] | [14] | [15] | [18]

Cc1ccc(O)cn1
inactive: [1] | [2] | [3] | [4] | [5] | [6] | [7] | [8] | [9] | [10] | [11] | [12] | [13] | [14] | [15] | [16] | [17] | [18]

CC1(C)CC(N)CC(C)(C)N1
inactive: [1] | [2] | [3] | [4] | [5] | [6] | [7] | [8] | [9] | [10] | [11] | [12] | [13] | [14] | [16] | [17] | [18]

O=C(O)CC(C(=O)O)S(=O)(=O)O (stereo unspecified)
inactive: [1] | [20] | [3] | [4] | [5] | [7] | [8] | [9] | [10] | [11] | [12] | [13] | [15] | [16] | [17] | [18]

CCn1cc(C(=O)O)c(=O)c2cc(F)c(N3CCNCC3)cc21
inactive: [1] | [20] | [3] | [4] | [5] | [6] | [7] | [8] | [9] | [15] | [16] | [19] | [17] | [18]

O=C(O)c1ccccc1C(=O)Nc1ccc(S(=O)(=O)Nc2nccs2)cc1
inactive: [1] | [2] | [3] | [4] | [5] | [6] | [7] | [8] | [9] | [10] | [11] | [13] | [14] | [15] | [16] | [19] | [17] | [18]

CCCCC(=O)O[C@]1(C(=O)CO)[C@H](C)C[C@H]2[C@@H]3CCC4=CC(=O)C=C[C@]4(C)[C@@]3(F)[C@@H](O)C[C@@]21C
inactive: [1] | [20] | [3] | [4] | [5] | [6] | [7] | [8] | [9] | [10] | [11] | [12] | [13] | [14] | [15] | [16] | [18]

CNS(=O)(=O)CCc1ccc2[nH]cc(C3CCN(C)CC3)c2c1
inactive: [1] | [20] | [3] | [4] | [5] | [6] | [7] | [8] | [9] | [11] | [12] | [13] | [14] | [17] | [18]

CC(C)(C#N)Nc1nc(Cl)nc(NC2CC2)n1
inactive: [1] | [2] | [3] | [4] | [5] | [6] | [7] | [8] | [9] | [10] | [11] | [12] | [13] | [14] | [16] | [17] | [18]

NC(=O)C(c1ccccc1)(c1ccccc1)[C@@H]1CCN(CCc2ccc3c(c2)CCO3)C1
inactive: [1] | [20] | [2] | [4] | [5] | [7] | [8] | [9] | [13] | [14] | [16] | [18]

OCCCO
inactive: [1] | [2] | [3] | [4] | [5] | [6] | [7] | [8] | [9] | [10] | [11] | [13] | [14] | [15] | [16] | [19] | [17] | [18]

Source: PubChem BioAssay (Tox21)
